What all share (assay): NCI-60 one-dose screen, 48 h (100 = growth as untreated, 0 = no growth, -100 = all killed)
Settings in all cases: 10 µM

Assay [1] has as its system NCI-H23 lung.
The subject of assay [2] is NCI-H226 lung.
For assay [3], the system named is HOP-62 NSCLC.
In assay [4] the test system is HOP-92 NSCLC.
Assay [5] concerns NCI-H522 lung.
The test system of assay [6] is A549/ATCC NSCLC.
The subject of assay [7] is 786-0 renal.
Assay [8] relates to COLO 205 colon.
In assay [9] the test system is DU-145 prostate.
Assay [10] concerns K-562 leukemia.
For assay [11], the system named is MDA-MB-231 breast.
For assay [12], the system named is RXF 393 renal.
The subject of assay [13] is SF-268 CNS.
Assay [14] concerns SF-295 CNS.
Assay [15] relates to SF-539 CNS.
For assay [16], the system named is UACC-257 melanoma.
Assay [17] concerns M14 melanoma.
In assay [18] the test system is NCI-H460 lung.
In assay [19] the test system is MALME-3M melanoma.

The structures appear in SMILES notation. Compounds without any hit were thinned out: in the full panel of roughly 83,000, 20% have a hit.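 Testing used 96-well plates and a 48-hour single-concentration exposure. Example: -40 means 40% of the starting cells died.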 A number with no mark means an inactive call. Activity calls are given as the source filed them. Rule for the calls: active = growth percent below 10; inactive = the rest.

For the compound `CCOc1ccccc1/C=N\N=C(\N)N/N=C/c1ccccc1OCC`, the growth was 23.7% in assay [1]; 59.1% in assay [2]; 43.7% in assay [3]; 46.5% in assay [4]; 7.36% (active) in assay [5]; 39.4% in assay [6]. The growth in [7] is 21.4%; in [8] it was 28.9%; in assay [9], 46.1%; in [10] it was 16.3%; in [11] it was 52.5%; in assay [12], -1.54% (active). Besides, the growth in assay [13] was 47.2%; in assay [14], 23.4%; in assay [15], 17.3%; in assay [16] it was 39.1%; in [17], 12.7%.
On to `COc1ccc(-c2nn(-c3cccc(Cl)c3)cc2/C=C2\NC(=S)N(c3ccc(Cl)cc3)C2=O)cc1`, for which the growth is -7.88% (active) in assay [1]; -42.5% (active) in [2]; 11% in [18]; 29.3% in [4]; -37.7% (active) in assay [5]; 18.8% in assay [6]. Further, the growth in assay [7] is 46.6%; in [8], 36.9%; in assay [9], 21.4%; in assay [10], -12.2% (active); in assay [19] it was 19.1%; in [11], 11.8%. In addition, the growth in [12] was -7.45% (active); in assay [13], 38%; in assay [15], 75.3%; in [16], 1.55% (active); in [17] it was 4.39% (active).
Consider `COc1ccc(-c2nn(-c3cccc(Cl)c3)cc2-c2cc(-c3cccs3)[nH]c(=S)n2)cc1`, for which the growth is 15.7% in assay [1]; 58.9% in assay [2]; 43.8% in assay [18]; 94% in assay [4]; 46.5% in assay [5]; 39.7% in assay [6]. Moreover, the growth is 38.4% in [7]; 52.4% in assay [8]; 74.6% in [9]; 28.3% in assay [10]; 31.1% in assay [19]; 83.3% in [11]. Moreover, the growth in [12] is 56.7%; in [13] it was 61.6%; in assay [14], 8.31% (active); in assay [15], 69.3%; in [16], 88.6%; in assay [17], 33.6%.
Take `Cc1cc(NC(=O)c2ccc(C)c(Nc3nccc(-c4cccnc4)n3)c2)cc(-n2cnc(C)c2)c1`: the growth in [1] was 67.6%; in [2], -17.6% (active); in [18] it was 2.48% (active); in assay [4] it was 25.3%; in assay [5], 59.3%; in assay [6], 47.1%. Besides, the growth is -30% (active) in assay [7]; 4.18% (active) in assay [8]; 32.3% in assay [9]; -36.2% (active) in assay [10]; 18.5% in [11]; -3.26% (active) in [12]. Moreover, the growth in [13] is 73.3%; in assay [14] it was -13.4% (active); in assay [15] it was 21.1%; in [16], 87%; in assay [17], 30.9%.
For `COc1ccc(-c2nn(-c3cccc(Cl)c3)cc2-c2nc(N)[nH]c(=O)c2C#N)cc1`, the growth in [1] is 42.7%; in assay [2], 67.3%; in [18], 92.2%; in [4], 71.2%; in [5], 49.6%; in assay [6], 85.1%. For the same compound, the growth in [7] is 57.2%; in [8], 107%; in [9] it was 102%; in assay [10] it was 28.3%; in [19], 37.4%; in [11] it was 62.9%. Moreover, the growth is 63.4% in assay [12]; 68.8% in assay [13]; 38.6% in assay [14]; 75.6% in assay [15]; 94% in [16]; 55.8% in assay [17].
As to `Cc1ccc(C(=O)C2C(=O)C3CCC2C3)cc1` (configuration not stated), the growth was 94.4% in assay [1]; 99.2% in assay [2]; 99.6% in assay [3]; 98% in assay [4]; 101% in [5]; 102% in [6]. Besides, the growth is 104% in [7]; 100% in assay [8]; 121% in [9]; 102% in assay [10]; 121% in assay [19]; 107% in assay [11]. Besides, the growth in assay [12] is 109%; in assay [13] it was 108%; in assay [14], 101%; in assay [15], 106%; in [16] it was 94.1%; in assay [17], 111%.
For the compound `Cc1c2cnccc2c(C)c2c1oc1ccccc12`, the growth is 56.1% in [1]; 69.4% in assay [2]; 28.4% in assay [18]; 113% in assay [4]; 69.6% in [5]; 43% in assay [6]. For the same compound, the growth in assay [7] was 84.9%; in assay [8], 52.3%; in [9], 54.1%; in assay [10] it was 77.2%; in assay [19], 62.7%; in [11], 111%. Moreover, the growth in assay [12] was 71.5%; in assay [13] it was 73.8%; in assay [14] it was 74.9%; in assay [15], 96.6%; in assay [16] it was 86.8%; in assay [17], 81.6%.
In the case of `COc1ccc(-c2nn(-c3cccc(Cl)c3)cc2-c2c(C#N)c(=O)n3[nH]c(-c4ccc(C)cc4)nc3c2C#N)cc1`, the growth in assay [1] was 75.3%; in [2], 57.5%; in assay [18], 39.3%; in assay [4], 59.2%; in [5] it was 20.5%; in [6], 50.5%. Moreover, the growth in [7] was 3.78% (active); in [8] it was 15.9%; in assay [9] it was 28.4%; in assay [10], 4.62% (active); in assay [19] it was 21.4%; in [11], -2.7% (active). Further, the growth in [12] is 28.2%; in assay [13], 35.8%; in assay [14], 23.6%; in assay [15], 34.8%; in assay [16] it was 96.9%; in assay [17], -10.9% (active).
On to `O=S(=O)(NCCCNc1nccc(-c2cn(-c3ccccc3)nc2-c2ccc(Cl)c(O)c2)n1)c1ccccc1`, for which the growth was 78.5% in assay [1]; 76.3% in assay [2]; 46.3% in assay [18]; 65.6% in [5]; 37.3% in assay [6]; 68% in assay [7]. In addition, the growth was 69.4% in assay [8]; 81.4% in [9]; 65% in [10]; 125% in assay [19]; 71.6% in assay [11]; 74.2% in assay [12]. For the same compound, the growth in assay [13] was 68.5%; in assay [14], 63.2%; in assay [15], 88.9%; in [17], 60.7%.

For the origin of these results see PubChem BioAssay (NCI).
